Screening results as filed in PubChem BioAssay.
PfHsp90 set2 – growth inhibition of PfHsp90-expressing yeast, primary screen, antimalarial PfHsp90 inhibitor project, S. cerevisiae, BacTiter-Glo luminescence, single point, set 2; BacTiter-Glo ATP, 48 h; yeast lacking PDR1 and PDR3 efflux regulators; inhibition, % at 9.4 µM; 0.32% of 310,000 active;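 active = every replicate shows inhibition above about 80%, whatever the replicate mean, limit read from the data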
NLRP3 yeast inh – NALP3 inflammasome inhibitors in reconstituted yeast, primary screen, luminescence, uHTS; Yeast reconstituted NLRP3/ASC/caspase-1, beta-gal luminescence, 24 h; 0.39% of 330,000 active; AID 2825, 2010; inhibition, % at 10 µM;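 active = inhibition of 50% or more; inactive = inhibition below 50%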
TIM10 inh – growth inhibitors of isogenic TIM10 control yeast, primary screen, counter-screen for tim10-1 yeast inhibitor project, luminescence, uHTS; S. cerevisiae TIM10 strain growth, BacTiter-Glo luminescence, 24 h; 1.4% of 330,000 active; inhibition, % at 10 µM; AID 463195, 2010;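 active = inhibition of 40% or more at the single tested concentration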;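 note: wild-type TIM10 isogenic control strain grown at permissive 25 °C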
tim10-1 inh – growth inhibitors of tim10-1 mutant yeast, primary screen, luminescence, uHTS; S. cerevisiae tim10-1 ts strain growth, BacTiter-Glo, 24 h; inhibition, % at 20 µM; 2.2% of 330,000 active; AID 463190, 2010;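 active = inhibition of at least 40%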;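 note: mutant grown at 25 °C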
SKKanGAS inh – S. pyogenes SKKanGAS growth inhibitors in kanamycin, primary screen, streptokinase expression inhibitor project, SKKanGAS strain, BacTiter-Glo luminescence. 6 h. AID 1662, 2009. inhibition, % at 7.5 µM. 1.3% of 300,000 active;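 active = mean replicate score, as percent of positive control median, at least 50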;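 note: strain carries kanamycin resistance gene driven by streptokinase promoter and grows in 40 µg/ml kanamycin; loss of luminescence reflects streptokinase promoter inhibition or plain growth inhibition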
tim23-1 inh – growth inhibitors of tim23-1 mutant yeast, primary screen, luminescence, uHTS; S. cerevisiae tim23-1 growth, BacTiter-Glo luminescence, 24 h; inhibition, % at 20 µM; 1.3% of 330,000 active;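 active = growth inhibition of the mutant yeast at or above 50%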;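 note: temperature-sensitive mutant grown at 25 °C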
TIM10 conf – growth inhibitors of wild-type TIM10 yeast, confirmation, counter-screen for tim10-1 synthetic lethality project, single concentration, luminescence, S. cerevisiae | shares compounds with TIM10 inh | S. cerevisiae tim10 strain growth, BacTiter-Glo luminescence, 24 h | inhibition, % at 10 µM | 63% of 4,600 active | AID 463215, 2010;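 active = inhibition of yeast growth at or above a set limit in either of two replicates at 10 µM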; note: this counterscreen used the strain with wild-type TIM10
tim23-1 confirm – tim23-1 mutant yeast growth inhibitors, confirmation, luminescence, single concentration; AID 463218, 2010; 83% of 4,400 active; S. cerevisiae tim23-1 growth, BacTiter-Glo luminescence, 24 h; inhibition, % at 20 µM; shares compounds with tim23-1 inh;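 active = inhibition above about 39% in either of two replicate wells at 20 µM, limit read from the data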;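 note: temperature-sensitive tim23-1 mutant grown at 25 °C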
Large screens that a line does not name were inactive (follow-up assays come after a bar, where shown). Rows were chosen to be rich in hits. Some 4.5% of all compounds tested hit in one or more screens of this group.

COc1ccc(S(=O)(=O)N2CCN(CCOc3ccc(Br)cc3)CC2)cc1OC	none (no result: SKKanGAS inh)
Cc1cc(NC(=O)c2ccco2)sc1C	TIM10 inh 43, tim23-1 inh 52 (no result: SKKanGAS inh) | TIM10 conf inactive | tim23-1 confirm 59
CCC1(c2ccccc2)ON(c2c(Br)cccc2Br)C1=O (configuration not stated)	TIM10 inh 71, tim23-1 inh 78 (no result: SKKanGAS inh) | TIM10 conf 56 | tim23-1 confirm inactive
COc1ccc2c(c1OC)C(=O)N(c1nc(SC)n[nH]1)C2=O	none
Cn1c(SCC(=O)N/N=C/c2ccc([N+](=O)[O-])s2)nnc1-c1ccc(Cl)cc1	PfHsp90 set2 105, TIM10 inh 81, tim23-1 inh 62 | TIM10 conf inactive | tim23-1 confirm 65
CN(C)c1ccc(P(=O)(OCc2ccccc2)C(O)c2ccc(Br)cc2)cc1 (configuration not stated)	none
O=C(CCCOc1ccc(Cl)cc1Cl)NC(Cc1ccccc1)C(=O)O (configuration not stated)	none (no result: NLRP3 yeast inh, TIM10 inh, tim10-1 inh, SKKanGAS inh, tim23-1 inh)
O=C(Nc1cnn(Cc2ccc(Cl)c(Cl)c2)c1)C12CC3CC(CC(C3)C1)C2	TIM10 inh 55.7, SKKanGAS inh inconclusive | TIM10 conf 42.9
COc1cc(C(=O)N/N=C(\c2ccccc2)c2ccccn2)cc(OC)c1OC	none
CC(C)(C)n1cnc2cc(NCc3ccc(Br)cc3)ccc21	TIM10 inh 53, tim23-1 inh 54 | TIM10 conf 37 | tim23-1 confirm 69
C=CCS/C(N)=N\N=C\c1c(O)ccc2ccccc12	TIM10 inh 53, tim23-1 inh 53 | TIM10 conf 42 | tim23-1 confirm 71
Cc1ccc(C(=O)N2CC3(C)CN(C(=O)c4ccc(C)cc4)CC(C)(C2)C3=O)cc1	none
Cc1ccc(NC(NC(=O)c2cccs2)C(Cl)(Cl)Cl)cc1 (configuration not stated)	TIM10 inh 50 | TIM10 conf 38
Cc1ccc(Cl)cc1N1CCN(C(=O)c2ccccc2SCC(=O)N2CCCC2)CC1	none (no result: SKKanGAS inh)
CC(C)(C)c1cc(C(C)(C)C)cc(S(=O)(=O)CCc2ccccn2)c1	TIM10 inh 51, tim23-1 inh 59 | TIM10 conf 57 | tim23-1 confirm 54
O=C1c2ccccc2[C@@H]2C[C@H]3O[C@H]3CCN12	none (no result: NLRP3 yeast inh, SKKanGAS inh)
Cc1ccc(C(=O)NC2CC(C)(C)NC(C)(C)C2)cc1S(=O)(=O)N1CCOCC1	none (no result: NLRP3 yeast inh, TIM10 inh, tim10-1 inh, SKKanGAS inh, tim23-1 inh)
COc1cccc(N/N=C/c2cccc(Br)c2O)c1	TIM10 inh 57, SKKanGAS inh 63, tim23-1 inh 58 | TIM10 conf 36 | tim23-1 confirm 69
CCOc1ccc(NC(=O)COC(=O)CC2CC3CCC2C3)cc1 (configuration not stated)	TIM10 inh 44.2, tim23-1 inh 58.6 (no result: SKKanGAS inh) | TIM10 conf 39.8 | tim23-1 confirm 53.9
COc1ccc(-c2cc(-c3ccc(OC)c(OC)c3)n[nH]2)c(O)c1	TIM10 inh 46.6 | TIM10 conf inactive
CCOc1ccc(Nc2cc(C)c3ccccc3n2)cc1	none
Cc1ccc2nc(-c3sc4nc(C)ccc4c3N)[nH]c2c1	TIM10 inh 62.9 | TIM10 conf 48.3
O=C(N=Nc1c(O)[nH]c2ccccc12)c1cccs1	TIM10 inh 61.9 | TIM10 conf 46.8
Cc1ccc(N2CC(C(=O)Nc3nc4ccc(S(C)(=O)=O)cc4s3)CC2=O)cc1 (configuration not stated)	none
O=C(COc1cccc2cccnc12)N1CCc2ccccc2C1	none
O=C(Nc1nc2ccccc2s1)C1CC(=O)N(c2ccc(Cl)cc2)C1 (configuration not stated)	TIM10 inh 48 | TIM10 conf inactive
COc1ccc(CNC(=O)C2CCN(C(=O)c3csc(Nc4ccc(C)cc4)n3)CC2)cc1	none
O=C1C=CC2C(c3ccc4c(c3)OCO4)CC1N2Cc1ccccc1 (configuration not stated)	TIM10 inh 44.3, tim23-1 inh 57.9 | TIM10 conf 51.0 | tim23-1 confirm 46.9
Oc1ccc(/C=C/c2ccc3ccccc3n2)cc1	TIM10 inh 44, tim23-1 inh 75 | TIM10 conf 47 | tim23-1 confirm 55
S=C(NNc1ccnc2cc(Cl)ccc12)Nc1ccccc1Cl	TIM10 inh 40, tim23-1 inh 56 | TIM10 conf inactive | tim23-1 confirm inactive
COc1cc2c(C(=O)N3CCOCC3)c(CSc3ccccc3)n(C)c2cc1Br	TIM10 inh 40.4 | TIM10 conf 29.7
C/C(=N\NC(=S)NCCc1ccccc1)c1cccs1	TIM10 inh 41, tim23-1 inh 51 | TIM10 conf inactive | tim23-1 confirm 46
CCC(C)c1ccc(NC(=O)c2[nH]c(C)c(C(C)=O)c2C)cc1 (configuration not stated)	TIM10 inh 43, tim23-1 inh 53 | TIM10 conf inactive | tim23-1 confirm 52
CCC1CCCCN1C(=S)NC(=O)c1cc(Br)ccc1Cl (configuration not stated)	TIM10 inh 52.8, tim23-1 inh 57.7 (no result: SKKanGAS inh) | TIM10 conf 51.9 | tim23-1 confirm 53.2
COc1ccccc1-n1cnc2cc(NC(=O)c3ccco3)ccc21	TIM10 inh 44, tim23-1 inh 56 | TIM10 conf 37 | tim23-1 confirm 68
O=C(NCCc1cnn(-c2ccccc2)c1)c1cc(COc2c(F)cccc2F)on1	TIM10 inh 68, tim23-1 inh 52 | TIM10 conf 53 | tim23-1 confirm 68
Cc1ccc(NC(=O)CCN2C(=O)C3C4CCC(C4)C3C2=O)cc1Cl (configuration not stated)	none
Cc1ccc(C(=O)N2[C@@H]3CN(C)C(=O)[C@@]2(C)[C@H]2C(=O)N(C)C(=O)[C@@H]32)cc1	none (no result: NLRP3 yeast inh, TIM10 inh, tim10-1 inh, SKKanGAS inh, tim23-1 inh)
Cc1ccc(C(=O)Nc2ccccc2C(=O)NCc2cccnc2)cc1	none
CCCN1CCN(C(=O)C2CCN(c3ncnc4c3nc3n4CCCCC3)CC2)CC1	none
COc1ccc(OCC(NS(=O)(=O)c2ccc(-n3cnnn3)cc2)C(C)C)cc1 (configuration not stated)	none
O=[N+]([O-])c1cc(C(F)(F)F)ccc1NCCNC(=S)Nc1ccc(Cl)cc1	TIM10 inh 56, SKKanGAS inh 73, tim23-1 inh 81 | TIM10 conf 50 | tim23-1 confirm inactive
COc1ccc(-c2csc(NC(=O)CSCc3c(C)noc3C)n2)cc1OC	none
